An excerpt weighted towards active compounds, which were near 8.5% of everything screened.
FBPA coupling cs – coupling enzyme interference in Giardia aldolase counter-screen | activity change, negative = inhibition, % at 58.2 µM, hits read low | 290,000 compounds, 0.67% hits | coupling enzyme system counterscreen, AmpLite Red fluorescence; in the data active = activity change below about -30%
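Compounds tested against the coupling enzymes alone at 57.5 uM final; readout was AmpLite Red fluorescence (525/598 nm) after 20 min at RT.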
GoLoco inh red – inhibitors of human Gai1-RGS12 GoLoco interaction (red fluorophore); P63096; Gai1:RGS12 GoLoco peptide FP, rhodamine, 10 min; Potency, µM (highest dose often 61.6 µM), for inactives: top-dose activity, negative = inhibition, hits mostly inhibitors; 230,000 compounds, 0.44% hits; active = well fitted inhibition curve with a large enough effect, not every such curve was filed as active; inactive = no such curve, though single readings can be large or run the other way; also: potency is read from the fitted curve at half-maximal effect; nearly all actives have a fitted effect of over 30% in size
NPSR antag – antagonists of human neuropeptide S receptor cAMP signaling; 220,000 compounds, 1% hits; CHO-NPSR cells, cAMP TR-FRET, antagonist mode; Potency, µM (doses to about 38.3 µM), for the others: at the top dose activity change, negative = inhibition, usual class: inhibitors; also: potency is read from the fitted curve at half-maximal effect; nearly all actives have a fitted effect of over 50% in size
JMJD2E inh – inhibitors of human JMJD2E histone demethylase. Potency, µM (highest dose often 57.1 µM), inactives show at the highest dose activity change, negative = inhibition, hits mostly inhibitors. JMJD2E catalytic domain, FDH-coupled NADH fluorescence (FDH is formaldehyde dehydrogenase). 230,000 compounds, 1.6% hits. AID 2147. B2RXH2; active = well fitted inhibition curve with a large enough effect, not every such curve was filed as active; inconclusive = small, poorly fitted or top-dose-only effect, or another doubt; inactive = no such curve, though single readings can be large or run the other way;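 also: potency is read from the fitted curve at half-maximal effect; 0% = wells with enzyme and -100% = buffer wells without enzyme; nearly all actives have a fitted effect of over 50% in size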
Sfp PPTase inh – blocks B. subtilis Sfp PPTase activity | Q9F4F7 | Biochemical Sfp PPTase activity, qHTS | Potency, µM, for inactives: largest response in the series, negative = inhibition, hits mostly inhibitors | 310,000 compounds, 3.5% hits | AID 1490;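 also: the enzyme is Sfp with the accession as filed and its product quenches rhodamine fluorescence; potency is read from the fitted curve at half-maximal effect; 0% = enzyme reaction without inhibitor and -100% = no enzyme wells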
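Buffer: 50 mM Hepes-Na pH 7.6, 10 mM MgCl2, 0.01% Nonidet P-40, 0.01% BSA. Enzyme 15 nM, pre-exposed to compound 15 min; substrates then added and fluorescence change tracked over 30 min.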
ALDH1A1 block – ALDH1A1 (human) enzyme inhibition; Purified ALDH1A1, NADH fluorescence, propionaldehyde substrate; Potency, µM (doses to about 75.3 µM), for the others: at the top dose activity, negative = inhibition, usual class: inhibitors; 220,000 compounds, 7.3% hits; P00352; active = well fitted inhibition curve with a large enough effect, not every such curve was filed as active; inconclusive = small, poorly fitted or top-dose-only effect, or another doubt; inactive = no such curve, though single readings can be large or run the other way;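 also: potency is read from the fitted curve at half-maximal effect; plate controls were no enzyme wells and a reference inhibitor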
Target sequence (P00352 whole entry, looked up): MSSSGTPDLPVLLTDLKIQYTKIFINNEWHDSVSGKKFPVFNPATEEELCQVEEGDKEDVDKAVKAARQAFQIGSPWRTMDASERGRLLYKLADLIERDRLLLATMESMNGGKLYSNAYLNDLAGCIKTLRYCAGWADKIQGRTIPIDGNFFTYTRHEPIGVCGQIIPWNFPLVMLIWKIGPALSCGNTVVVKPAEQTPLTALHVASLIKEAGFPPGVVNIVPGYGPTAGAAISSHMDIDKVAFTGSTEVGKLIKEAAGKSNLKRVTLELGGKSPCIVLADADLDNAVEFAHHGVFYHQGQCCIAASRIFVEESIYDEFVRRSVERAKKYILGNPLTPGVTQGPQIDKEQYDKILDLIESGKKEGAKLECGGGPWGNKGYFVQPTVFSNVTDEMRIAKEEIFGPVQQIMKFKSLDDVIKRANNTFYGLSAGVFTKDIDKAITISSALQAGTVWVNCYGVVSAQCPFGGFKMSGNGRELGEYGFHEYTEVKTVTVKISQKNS
Numbers without * were called inactive; ? = inconclusive; nt = no result given; ! = a repeat was not active; [ ] = another dose, or the depositor's remark. Unless noted, calls follow the shape of the dose curve; as a rule, active = well fitted curve in the direction sought with a large enough effect; inconclusive = small, poorly fitted or top-dose-only effect, or another doubt; inactive = no such curve, though single readings can be large; an effect the other way counts as inactive or inconclusive. Unless noted, % is scaled to controls: 0 for no effect and ±100 for the full control effect.

SMILES	FBPA coupling cs	GoLoco inh red	NPSR antag	JMJD2E inh	Sfp PPTase inh	ALDH1A1 block
Cc1nc2sccn2c(=O)c1S(=O)(=O)Nc1cccc(Cl)c1C	1	nt	nt	nt	8%	nt
O=C(COC(=O)c1ccccn1)Nc1nc(-c2cccc([N+](=O)[O-])c2)cs1	2	9%	0%	-3%	-13%	nt
O=S(=O)(Nc1ccc(Cl)cn1)c1cccc(S(=O)(=O)c2ccccc2)c1	7	-7%	-24%	-22%	1%	20µM*
CCNC(=O)c1c(O)c2ccccc2[nH]c1=O	0	2%	4%[46.1 µM]	?	7%	-1%
O=C(CCn1nc(-c2ccccc2)c2ccccc2c1=O)N1CCN(c2ccccc2)CC1	1	0%	-16%[46.1 µM]	0%	-10%	22µM*
O=C(O)c1ccc(-n2cc(C(=O)c3ccccc3O)cn2)cc1	8	nt	nt	nt	16%	nt
COC(=O)C1=C(C)N(C)C(=O)NC1c1cc2c(cc1[N+](=O)[O-])OCO2 (configuration not stated)	-11	-5%	-2%	?	14µM*	-5%
CCOc1ccc(NC(=O)C(=O)NCCN2CCN(S(=O)(=O)c3ccc(C)cc3)CC2)cc1	1	nt	nt	nt	8%	nt
CCC(=O)Nc1ccc(C(=O)NNC(=O)COc2cccc(C)c2)cc1	0	5%	5%	2%	-17%	-2%
CC[n+]1c(C)sc2c3ccsc3ccc21	2	40%	4%	-6%	1.4µM*	1%
COc1ccc(N2C(=O)C(Cl)=C(Nc3c(C)n(C)n(-c4ccccc4)c3=O)C2=O)cc1	-4	-20%	-17%[46.1 µM]	-10%	45µM*	?
O=S(=O)(NCCSc1ccc(Cl)cc1)c1ccc(F)cc1	2	7%	0%[46.1 µM]	4%	8%	?
CCN(CC)C(=O)CSc1n[nH]c(=S)n1N	-11	-1%	-3%[7.67 µM]	?	50µM*	nt
O=C(O)c1cc(S(=O)(=O)Nc2ccc(O)cc2)ccc1Cl	nt	nt	nt	nt	nt	0%
C[C@@H](C(=O)N[C@@H](Cc1c[nH]c2ccccc12)C(=O)O)n1nnc2ccccc2c1=O	-2	1%	15%	2%	18%	nt
COc1ccc(NC(=O)c2ccc(-c3ccc([N+](=O)[O-])cc3)o2)cc1	-31*	-7%	-3%	-20%	-76%	2.2µM*
CC(=O)c1ccc(NC(=O)Nc2ccc(NS(=O)(=O)c3ccc(C)cc3)cc2)cc1	-1	nt	-30%[46.1 µM]	-8%	17%	?
O=Cc1cnc(N2CCN(c3ccccc3)CC2)s1	-1	9%	-13%	-4%	8%	4µM*
FC(F)(F)c1cccc(NC(=S)N(CCCN2CCCC2)Cc2cccn2Cc2ccc(Cl)cc2)c1	1	-3%	10µM*	1%	56µM*	-16%
COC(=O)CSc1nc(C)cc(C)n1	0	27%	6%	-5%	14%	8%
COC(=O)C1=C[C@@H](C(=O)OC)[C@@H]2C3=C(C(=O)C2(C)C)[C@H](C)n2c(=O)n(C)c(=O)n2[C@@H]3C1	1	nt	nt	nt	14%	nt
Nc1cc(C(=O)N/N=C/c2cccc([N+](=O)[O-])c2)n[nH]c1=O	-1	11%	10%	0%	-8%	nt
CCCCOC(=O)c1ccc(NC(=S)NC(=O)c2c(Br)c(C)nn2C)cc1	-2	8%	-22%	-3%	4.5µM*	4µM*
COc1ccc(-n2c(C)cc(/C=C3/SC(=S)N(C)C3=O)c2C)cc1	5	7%	-9%	0%	1%	1µM*
COc1cc(C(=O)NC2CCN(Cc3ccccc3)CC2)cc(Cl)c1OC	5	nt	nt	nt	4%	nt
SMILES	FBPA coupling cs	GoLoco inh red	NPSR antag	JMJD2E inh	Sfp PPTase inh	ALDH1A1 block
CC/C(=N\NC(=O)c1nnn(-c2nonc2N)c1-c1cccc(OC)c1)c1ccc(C)cc1	0	nt	nt	nt	2%	nt
COCCCNC(=O)C1CCN(C(=O)c2cc3sccc3n2Cc2ccc(F)cc2)CC1	3	-1%	-15%[46.1 µM]	-5%	-2%	10µM*
COc1ccc(NC(=S)Nc2cc(-c3ccccc3)[nH]n2)cc1Cl	1	10%	-22%[46.1 µM]	-12%	?	10µM*
O=C1CCCc2c1cc(C(=O)O)c(=O)n2-c1ccccc1	2	-4%	4%	6%	9%	1%
COc1cc(NS(=O)(=O)c2ccc(C)cc2)c2ncccc2c1	-8	9%	?	6%	19%	0%
O=C1/C(=C/c2ccccn2)SC(=S)N1Cc1ccccc1	0	-152%	17%[7.67 µM]	1%	22%	nt
N#Cc1c(Cl)nsc1NCCN1CCOCC1	4	nt	nt	nt	13%	nt
COc1ccc(CN2C(=O)c3cccnc3C2=O)cc1S(=O)(=O)NC1CCCCC1	nt	nt	nt	nt	7%	nt
O=C(CCN1CCN(c2ccccc2F)CC1)c1ccc(Br)cc1	3	nt	-13%[46.1 µM]	25µM*	-26%	?
O=C(N/N=C1\C/C(=N\NC(=O)c2ccncc2)c2ccccc21)c1ccncc1	-34*	27%	-8%	?	6%	?
CC(C)(C)c1ccc(S(=O)(=O)/C=C/C#N)cc1	nt	5%	20µM*	0%	nt	0.11µM*
O=C(Nc1ccc2c(c1)C(=O)NC2=O)c1ccc(S(=O)(=O)N2CCCC2)cc1	-3	1%	-33%	?	17%	?
OCC[C@@H]1C[C@@H](O)[C@H](O)[C@]2(CCc3ccccc3O2)O1	-1	nt	nt	nt	9%	nt
CC1CCN(CCC(=O)N2CCCc3c2c(=O)oc2ccc(O)cc32)CC1	-2	-12%	-4%[46.1 µM]	-7%	23%	2.2µM*
Cc1sc2nc(C(C)Sc3n[nH]c(N)n3)[nH]c(=O)c2c1C (configuration not stated)	0	26%	10%	?	56µM*	?
COc1ccc(NC(=O)c2[nH]ncc2[N+](=O)[O-])cc1	6	-12%	-11%	-14%	-27%	15µM*
CCSc1nc2sc3c(c2c(=O)n1-c1ccccc1C)CCN(C)C3	2	nt	nt	nt	1%	nt
O=C(COC(=O)c1cc[n+]([O-])cc1)Nc1ccccc1Sc1ccccc1	-20	21%	1%	14%	21%	11µM*
OC(c1ccccc1)c1nccc2ccccc12 (configuration not stated)	-1	8%	3%	1%	-10%	0%
Cc1cc(/C=C2\SC(=S)N(Cc3ccco3)C2=O)c(C)n1-c1ccccc1	-1	101%	-23%	-25%	-13%	0.089µM*
Cc1cc(C)cc(Oc2nc(-c3ccccc3)cc(C)c2S(C)(=O)=O)c1	0	18%	?	-25%	16%	14µM*

Source: PubChem (National Center for Advancing Translational Sciences (NCATS))
